Assay results published in PubChem BioAssay (NCATS).
Results filed as inconclusive are left out. Active and inactive are the calls of the source. The call rests on the fitted dose curve; in most records, active means well fitted inhibition curve with a large enough effect; inconclusive means small, poorly fitted or top-dose-only effect; inactive means flat fitted curve, though single readings scatter.

Legend:
P93_24 = assay: qHTS profiling for inhibitors of Plasmodium falciparum proliferation (AID 504749);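 further: 0% = DMSO vehicle and full inhibition = artemisinin control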; conditions: P. falciparum in erythrocytes, SYBR Green DNA, 72 h; series mostly up to 28.7 µM
Procedure, shortened: (§1)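 SYBR Green fluorescence of parasite DNA, read after lysis and overnight dark incubation, measured growth over 72 h in erythrocyte culture at 0.3% parasitemia and 2.5% hematocrit. Data normalised to DMSO and 0.29 uM artemisinin, with plate-drift correction.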

P94_40 = assay: as above; conditions: P. falciparum in erythrocytes, SYBR Green DNA, 72 h; series mostly up to 28.7 µM
Procedure, shortened: as §1

PAD = assay: as above; conditions: P. falciparum in erythrocytes, SYBR Green DNA, 72 h; series mostly up to 28.7 µM
Procedure, shortened: as §1

PC15 = assay: as above; conditions: P. falciparum in erythrocytes, SYBR Green DNA, 72 h; series mostly up to 28.7 µM
Procedure, shortened: as §1

PC26 = assay: as above; conditions: P. falciparum in erythrocytes, SYBR Green DNA, 72 h; series mostly up to 28.7 µM
Procedure, shortened: as §1

PC49 = assay: as above; conditions: P. falciparum in erythrocytes, SYBR Green DNA, 72 h; series mostly up to 28.7 µM
Procedure, shortened: as §1

SC27B = assay: as above; conditions: P. falciparum in erythrocytes, SYBR Green DNA, 72 h; series mostly up to 28.7 µM
Procedure, shortened: as §1

TAB109 = assay: as above; conditions: P. falciparum in erythrocytes, SYBR Green DNA, 72 h; series mostly up to 28.7 µM
Procedure, shortened: as §1

TAB113 = assay: as above; conditions: P. falciparum in erythrocytes, SYBR Green DNA, 72 h; series mostly up to 28.7 µM
Procedure, shortened: as §1

TAB165 = assay: as above; conditions: P. falciparum in erythrocytes, SYBR Green DNA, 72 h; series mostly up to 28.7 µM
Procedure, shortened: as §1

W2 = assay: as above; conditions: P. falciparum in erythrocytes, SYBR Green DNA, 72 h; series mostly up to 28.7 µM
Procedure, shortened: as §1

CRL-7250 = normal cell line; assay: Cytotoxic Profiling of Annotated Libraries Using Quantitative High-Throughput Screening (AID 1296008); conditions: Five cell lines viability, CellTiter-Glo ATP luminescence, 48-72 h; stronger effect = lower value; on max response: on the % scale 0 is the no-effect control and ±100 the full control effect
Procedure, shortened: (§2)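 Cytotoxicity was measured as CellTiter-Glo ATP luminescence, read after 10 min at room temperature. Compound treatment of the cells lasted 48 or 72 hr at 37 degrees Celsius in a qHTS format.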

HEK293 = assay: as above; conditions: Five cell lines viability, CellTiter-Glo ATP luminescence, 48-72 h; stronger effect = lower value
Procedure, shortened: as §2

HaCat = assay: as above; conditions: Five cell lines viability, CellTiter-Glo ATP luminescence, 48-72 h; stronger effect = lower value
Procedure, shortened: as §2

KB-3-1 = assay: as above; conditions: Five cell lines viability, CellTiter-Glo ATP luminescence, 48-72 h, stronger effect = lower value
Procedure, shortened: as §2

NIH3T3 = assay: as above; conditions: Five cell lines viability, CellTiter-Glo ATP luminescence, 48-72 h; stronger effect = lower value
Procedure, shortened: as §2

MCC-13 = assay: qHTS assay to identify novel small-molecules to repurpose for Merkel cell carcinoma treatment (AID 1296009); conditions: MCC and control cell lines, CellTiter-Glo viability, 72 h; series mostly up to 46 µM; further: on the % scale 0 is the no-effect control and ±100 the full control effect
Procedure, shortened: (§3)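 Cell viability, measured as CellTiter-Glo luminescence, was normalized between DMSO and no-cell wells. The cells had been exposed to 8- or 11-point compound dilutions for 72 hr at 37 degree celsius.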

MCC-26 = assay: as above; conditions: MCC and control cell lines, CellTiter-Glo viability, 72 h; series mostly up to 46 µM
Procedure, shortened: as §3
Further: nearly all actives have a fitted effect of over 60% in size.

O=C(CN1CCNCC1)NC1CCCCC1
inactive: Potency (P93_24) | Potency (P94_40) | Potency (PAD) | Potency (PC15) | Potency (PC26) | Potency (PC49) | Potency (SC27B) | Potency (TAB109) | Potency (TAB113) | Potency (TAB165) | Potency (W2) | max response (CRL-7250) -5.07% | max response (HEK293) -4.92% | max response (HaCat) 0.716% | max response (KB-3-1) 2.43% | outcome (NIH3T3) inactive; activator | outcome (MCC-13)

CCCCCCCC(=O)OCC(O)CO (centres undefined)
inactive: Potency (P93_24) | Potency (P94_40) | Potency (PAD) | Potency (PC15) | Potency (PC26) | Potency (PC49) | Potency (SC27B) | Potency (TAB109) | Potency (TAB113) | Potency (TAB165) | Potency (W2) | max response (CRL-7250) -18.7% | max response (HEK293) -8.91% | max response (HaCat) -12% | max response (KB-3-1) -2.18% | max response (NIH3T3) -10.3% | outcome (MCC-13) | outcome (MCC-26)

CC(=O)N(CC(O)CO)c1c(I)c(C(=O)NCC(O)CO)c(I)c(C(=O)NCC(O)CO)c1I (centres undefined)
inactive: Potency (P94_40) | Potency (PC49) | Potency (SC27B) | Potency (TAB109) | outcome (CRL-7250) | max response (HEK293) 1.45% | max response (HaCat) 3.3% | max response (KB-3-1) -10.7% | outcome (NIH3T3) | outcome (MCC-13)

Cc1c(C)c2c(c(C)c1OC(=O)c1cccnc1)CC[C@@](C)(CCC[C@H](C)CCC[C@H](C)CCCC(C)C)O2
inactive: Potency (P93_24) | Potency (P94_40) | Potency (PAD) | Potency (PC15) | Potency (PC26) | Potency (PC49) | Potency (SC27B) | Potency (TAB109) | Potency (TAB113) | Potency (TAB165) | Potency (W2) | outcome (CRL-7250) | max response (HEK293) -1.31% | max response (HaCat) 0.9% | max response (KB-3-1) 1.29% | outcome (NIH3T3) | outcome (MCC-13) | outcome (MCC-26)

Cc1ncc(CO)c(CN)c1O
inactive: Potency (P94_40) | Potency (PC15) | Potency (PC26) | Potency (PC49) | Potency (SC27B) | Potency (TAB109) | Potency (TAB113) | Potency (TAB165) | max response (CRL-7250) -0.831% | max response (HEK293) -5.62% | max response (HaCat) -4.24% | max response (KB-3-1) -2% | outcome (NIH3T3) | outcome (MCC-13) | outcome (MCC-26)

CCOc1ccc(C(=O)OCCN(CC)CC)cc1
inactive: Potency (P93_24) | Potency (P94_40) | Potency (PAD) | Potency (PC15) | Potency (PC26) | Potency (PC49) | Potency (SC27B) | Potency (TAB109) | Potency (TAB113) | Potency (TAB165) | Potency (W2) | max response (CRL-7250) -0.597% | max response (HEK293) 1.58% | max response (HaCat) -25.1% | max response (KB-3-1) -3.59% | max response (NIH3T3) -1.32% | outcome (MCC-13) | outcome (MCC-26)

NC(=O)NS(=O)(=O)c1ccc(N)cc1
inactive: Potency (P93_24) | Potency (P94_40) | Potency (PAD) | Potency (PC15) | Potency (PC26) | Potency (PC49) | Potency (SC27B) | Potency (TAB109) | Potency (TAB113) | Potency (TAB165) | Potency (W2) | max response (CRL-7250) -2.79% | max response (HEK293) -4.98% | max response (HaCat) 2.87% | max response (KB-3-1) 0.448% | outcome (NIH3T3) | outcome (MCC-13) | outcome (MCC-26)

O=C(OOC(=O)c1ccccc1)c1ccccc1
inactive: Potency (P93_24) | Potency (P94_40) | Potency (PAD) | Potency (PC15) | Potency (PC26) | Potency (PC49) | Potency (SC27B) | Potency (TAB109) | Potency (TAB113) | Potency (TAB165) | Potency (W2) | outcome (CRL-7250) | max response (HEK293) 2.9% | max response (HaCat) -8.52% | max response (KB-3-1) -3.15% | outcome (NIH3T3) | outcome (MCC-13) | outcome (MCC-26)

Cc1c(I)c(=O)n(-c2ccccc2)n1C
inactive: Potency (P93_24) | Potency (P94_40) | Potency (PAD) | Potency (PC15) | Potency (PC26) | Potency (PC49) | Potency (SC27B) | Potency (TAB109) | Potency (TAB113) | Potency (TAB165) | Potency (W2) | max response (CRL-7250) 1.27% | max response (HEK293) -2.1% | max response (HaCat) -20.9% | max response (KB-3-1) 2.22% | outcome (NIH3T3) | outcome (MCC-13) | outcome (MCC-26)

CC(C)CCCC(C)CCCC(C)CCCCC(C)CCCC(C)CCCC(C)C (centres undefined)
inactive: Potency (P93_24) | Potency (PAD) | Potency (PC15) | Potency (PC26) | Potency (PC49) | Potency (SC27B) | Potency (TAB109) | Potency (TAB113) | Potency (TAB165) | Potency (W2) | outcome (CRL-7250) | max response (HEK293) -6.17% | max response (HaCat) -19.8% | max response (KB-3-1) 12.8% | max response (NIH3T3) -1.47% | outcome (MCC-13) | outcome (MCC-26)

Cc1cc(C)nc(NS(=O)(=O)c2ccc(N)cc2)n1
inactive: Potency (P93_24) | Potency (P94_40) | Potency (PAD) | Potency (PC15) | Potency (PC26) | Potency (PC49) | Potency (SC27B) | Potency (TAB109) | Potency (TAB113) | Potency (TAB165) | Potency (W2) | max response (CRL-7250) -8.07% | max response (HEK293) 3.16% | max response (HaCat) 3.39% | max response (KB-3-1) -0.934% | outcome (NIH3T3) | outcome (MCC-13)
